Source: PubChem BioAssay (NCATS)
Results filed as inconclusive are left out. Calls of active or inactive are those of the source. Calls follow the shape of the dose curve; as a rule, active = well fitted inhibition curve with a large enough effect; inconclusive = small, poorly fitted or top-dose-only effect; inactive = no such curve, though single readings can be large or run the other way.

Target: Retinaldehyde dehydrogenase 3 (Homo sapiens) (UniProt P47895)
Assay: qHTS for Inhibitors of the Aldehyde Dehydrogenase Family (ALDH1A3) Primary screen (AID 2061315);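 also: plate controls were DMSO vehicle for no effect and reference inhibitor for full effect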
Conditions: ALDH inhibition qHTS; series mostly up to 56 µM; activity change, negative = inhibition: at the top concentration

| SMILES | activity change, negative = inhibition |
| --- | --- |
| Cc1cc(F)ccc1-c1nc(NCCN=C(N)NC#N)nc2c1ccc(=O)n2-c1c(F)cccc1F | 2.57% (inactive) |
| CCC/C=C/C=C/C1CC(O)C2(O)C(=O)OCC12 (configuration not stated) | 1.08% (inactive) |
| CC(O)C1CCC2C3CCC4CC(OC5OC(C(=O)O)C(O)C(O)C5O)CCC4(C)C3CCC12C (configuration not stated) | 1.63% (inactive) |
| CC(=O)O[C@@H]1[C@H](O[C@@H]2O[C@@H](CO)[C@H](O)[C@H]2O)[C@@H](O[C@@H]2O[C@@H](C)[C@H](O[C@@H]3OC[C@@H](O)[C@H](O)[C@H]3O)[C@@H](O)[C@H]2O)[C@H](OC(=O)[C@]23CCC(C)(C)C[C@H]2C2=CCC4[C@@]5(C)CC[C@H](O[C@@H]6O[C@H](C(=O)O)[C@@H](O)[C@H](O)[C@H]6O[C@@H]6O[C@H](CO)[C@H](O)[C@H](O)[C@H]6O)[C@@](C)(C=O)C5CC[C@@]4(C)[C@]2(C)CC3)O[C@@H]1C (some centres not stated) | 3.44% [at 11.2 µM] (inactive) |
| CC(=O)O[C@@H]1[C@H](O[C@@H]2O[C@H](CO)[C@@H](O)[C@H](O)[C@H]2O)[C@@H](O[C@@H]2O[C@@H](C)[C@H](O)[C@@H](O[C@@H]3O[C@H](CO)[C@@H](O)[C@H](O)[C@H]3O)[C@H]2O)[C@H](OC(=O)C23CCC4(C)C(=CCC5C6(C)CC(O)C(O[C@@H]7O[C@H](C(=O)O)[C@@H](O)[C@H](O)[C@H]7O)C(C)(C(=O)O)C6CCC54C)C2CC(C)(C)CC3O)O[C@@H]1C (some centres not stated) | -5.68% [at 11.2 µM] (inactive) |
| C[C@@H]1C(=O)O[C@H](C)[C@H]1CC(=O)[C@](C)(O)[C@H]1CC[C@@]2(O)C3=CC(=O)[C@@H]4C[C@@H](O)[C@@H](O)C[C@]4(C)C3CC[C@]12C (some centres not stated) | -16.7% [at 28 µM] (inactive) |
| O=C(Nc1ccc(-c2ccncc2)cc1)N[C@H](CO)c1ccccc1 | -0.702% (inactive) |
| CN1CCc2nc(C(=O)N[C@@H]3C[C@@H](C(=O)N(C)C)CC[C@@H]3NC(=O)C(=O)Nc3ccc(Cl)cn3)sc2C1 | -8.97% (inactive) |
| C=CCc1ccc(O[C@@H]2O[C@H](CO[C@@H]3O[C@H](CO)[C@@H](O)[C@H](O)[C@H]3O)[C@@H](O)[C@H](O)[C@H]2O)c(O)c1 | 12.8% [at 28 µM] (inactive) |
| CC1=CC(=O)CC(C)(C)[C@@]1(O)CC[C@@H](C)O[C@@H]1O[C@H](CO)[C@@H](O)[C@H](O)[C@H]1O | -2.15% (inactive) |
| CN(C)CC#CCCC(=O)C(O)(c1ccccc1)C1CCC1 (configuration not stated) | -17.4% (inactive) |
| O=C(O)C[C@H]1CCC(=O)[C@@H]1C/C=C\CCOC1OC(CO)C(O)C(O)C1O (some centres not stated) | 2.15% (inactive) |
| Nc1nc2c(c(=O)[nH]1)C[C@@H](CCc1ccc(C(=O)N[C@@H](CCC(=O)O)C(=O)O)cc1)CN2 | -13.2% (inactive) |
| C/C(=C\CCC(C)CCO)C(=O)O[C@@H]1[C@@H](O)[C@H](OC2OC=C(C(=O)O)C3CCC(C)(O)C23)O[C@H](CO)[C@H]1O (some centres not stated) | 2.71% [at 28 µM] (inactive) |
| CCC(CC)(NC(=O)C(C)C)C(=O)N[C@@H](CCCN=C(N)N)C(=O)NC1(C(=O)NC(c2ccc(F)cc2)c2ccc(F)cc2)CCCC1 | -6.99% (inactive) |
| O=C(NCC(O)CO)c1ccncc1Nc1ccc(I)cc1F (configuration not stated) | 0.221% (inactive) |
| COc1cccc(OC)c1-c1ccc(C[C@H](NC(=O)c2c(Cl)cccc2Cl)C(=O)O)cc1 | -4.02% (inactive) |
| C=C1C(OC(C)=O)C(=O)C2C(C)(C)C(OC(C)=O)CCC2(C)C1CC(OC(C)=O)/C(C)=C/COC(C)=O (configuration not stated) | 2.78% [at 28 µM] (inactive) |
| CC1CCC2C(C(=O)O)=CC3CC(C)(C)CC132 (configuration not stated) | 8.13% (inactive) |
| C=C1CCC2C(C)(C)C(O)CCC2(C)C1CCC(C)CCOC(C)=O (configuration not stated) | -17.8% (inactive) |
| C=C1CC23CC1CCC2C12OC(=O)C(C)(C(O)C(O)C1O)C2C3C(=O)O (configuration not stated) | -12.9% (inactive) |
| C/C=C(\C)C(=O)OC1CC2C(CC=C3CC(OC4CC(OC)C(OC5CC(OC)C(OC6CC(OC)C(OC7CC(OC)C(OC8CC(OC)C(OC9OC(CO)C(O)C(O)C9O)C(C)O8)C(C)O7)C(C)O6)C(C)O5)C(C)O4)CCC32C)C2(O)CCC(C(C)=O)C12C (configuration not stated) | 17.2% [at 11.2 µM] (inactive) |
| COc1cc(C2c3cc(O)c(OC)cc3CC(CO)C2CO)ccc1O (configuration not stated) | -21.5% (inactive) |
| C/C(=C/CO)CC[C@@H]1[C@@](C)(O)CCC2C(C)(C)CCC[C@]21C (some centres not stated) | 3.93% (inactive) |
| CC12CCC(OC3OC(CO)C(O)C(OC4OC(CO)C(O)C(O)C4O)C3O)CC1=CCC1C2CCC2(C)/C(=C3/COC(=O)C3)CCC12O (configuration not stated) | -7.86% [at 16.9 µM] (inactive) |
| C=C1C(=O)OC2C1C(O)CC1(C)C(O)CCC(C=O)C21 (configuration not stated) | 10.3% (inactive) |
| C=CC(C)(O)CC[C@H]1C(=C)CCC2[C@](C)(C(=O)O)CCC[C@@]21C (some centres not stated) | 15.9% (inactive) |
